The source of these data is PubChem BioAssay (Tox21).

Assay [1] in a line: Human pregnane X receptor (PXR) small molecule agonists, qHTS cell viability counter screen (AID 1346977). Also: nearly all actives have a fitted effect of over 50% in size. Also: potency is read from the fitted curve at half-maximal effect. The procedure, abridged: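 PXR-Luc HepG2 cells in medium with 5% charcoal-stripped FBS were pre-incubated 5hr, then exposed to compounds for 24hr at 37C. Viability was read in the same wells by CellTiter-Fluor fluorescence, reagent added after 23hr with a 1hr incubation.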
A general note: In qHTS, concentration-response curves come from the screen itself.

A short description of assay [2]: Caspase-3/7 induction in HepG2 cells by small molecules, qHTS assay (AID 1346978). Also: nearly all actives have a fitted effect of over 15% in size. The procedure, abridged: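 Wild-type HepG2 cells, 2,000/well, settled 5 hr at 37 C and 5% CO2, then compound-treated for 17 hr; caspase-3/7 activity read by luminescent Caspase-Glo 3/7 after 30 min at room temperature.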
A short description of assay [3]: Caspase-3/7 induction in CHO-K1 cells by small molecules, qHTS cell viability counter screen (AID 1346979). Also: nearly all actives have a fitted effect of over 35% in size. Also: potency is read from the fitted curve at half-maximal effect. The procedure, abridged:
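Wild-type CHO-K1 cells were seeded at 1,500 per well, rested 5hr at 37 C, then exposed to compounds in DMSO. After 16hr, CellTiter-Fluor reagent was added and fluorescence read 1hr later as the viability measure.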

Assay [4] is described as follows: Caspase-3/7 induction in CHO-K1 cells by small molecules, qHTS assay (AID 1346980). Also: nearly all actives have a fitted effect of over 15% in size. The procedure, abridged: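 Wild-type CHO-K1 cells exposed to compounds for 17hr at 37 C, 5% CO2. Caspase-3/7 activity then measured by Caspase-Glo 3/7 luminescence after 30min at room temperature.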
Assay [5] can be described thus: Caspase-3/7 induction in HepG2 cells by small molecules, qHTS cell viability counter screen (AID 1346981). Also: nearly all actives have a fitted effect of over 30% in size. Also: potency is read from the fitted curve at half-maximal effect. The procedure, abridged: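 Multiplexed with the caspase-3/7 assay: HepG2 cells, 16 hr compound treatment, CellTiter-Fluor viability detection by fluorescence.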
Assay [6] addresses Nuclear receptor subfamily 1 group I member 2 (Homo sapiens) (UniProt O75469). The assay can be described thus: Human pregnane X receptor (PXR) small molecule agonists, qHTS assay (AID 1346982). Also: nearly all actives have a fitted effect of over 35% in size. Also: potency is read from the fitted curve at half-maximal effect. The procedure, abridged: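 We seeded PXR-Luc HepG2 cells in assay medium containing 5% charcoal-stripped FBS, added compounds 5 hr later, incubated 24 hr, and read luminescence with ONE-Glo reagent.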

The target of assay [7] is Cytochrome P450 2D6 (Homo sapiens) (UniProt P10635). Nature of the assay: Cytochrome P450 Family 2 Subfamily D Member 6 (CYP2D6) small molecule antagonists: luciferase reporter qHTS assay (AID 1671196). Also: nearly all actives have a fitted effect of over 50% in size. Also: potency is read from the fitted curve at half-maximal effect. The procedure, abridged: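 Luminescence (RLU), read 20 min after detection reagent, indicated CYP2D6 conversion of proluciferin to luciferin during a 1 h NADPH-dependent reaction at room temperature.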
Chain of Cytochrome P450 2D6 (Homo sapiens) (P10635 whole entry, looked up): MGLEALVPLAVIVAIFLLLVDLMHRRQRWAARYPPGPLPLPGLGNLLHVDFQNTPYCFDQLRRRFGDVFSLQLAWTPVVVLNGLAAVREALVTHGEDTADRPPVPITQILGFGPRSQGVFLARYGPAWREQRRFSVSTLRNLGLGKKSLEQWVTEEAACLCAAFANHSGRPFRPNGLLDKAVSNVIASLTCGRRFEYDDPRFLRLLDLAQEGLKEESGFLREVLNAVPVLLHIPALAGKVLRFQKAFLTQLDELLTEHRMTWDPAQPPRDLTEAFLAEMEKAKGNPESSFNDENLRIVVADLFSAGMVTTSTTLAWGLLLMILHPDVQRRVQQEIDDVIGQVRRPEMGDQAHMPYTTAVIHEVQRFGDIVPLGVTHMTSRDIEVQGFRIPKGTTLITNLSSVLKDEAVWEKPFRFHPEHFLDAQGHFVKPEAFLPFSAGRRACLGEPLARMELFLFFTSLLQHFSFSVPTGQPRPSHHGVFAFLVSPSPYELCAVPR
In general terms: Reporter assays use an easily measured gene product as a stand-in for the process of interest.

Assay [8] has as its target Cytochrome P450 2C19 (Homo sapiens) (UniProt P33261). The assay can be described thus: Cytochrome P450 Family 2 Subfamily C Member 19 (CYP2C19) small molecule antagonists: luciferase reporter qHTS assay (AID 1671197). Also: nearly all actives have a fitted effect of over 65% in size. Also: potency is read from the fitted curve at half-maximal effect. The procedure, abridged: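 Enzyme-substrate mix with proluciferin substrate (P450-Glo CYP2C19 system) preincubated with compounds 10 min at room temperature; NADPH regeneration solution added, 37C for 1 h; detection reagent stops reaction, luminescence read after 20 min. Ketoconazole positive control.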

The target in assay [9] is Cytochrome P450 2C9 (Homo sapiens) (UniProt P11712). The assay can be described thus: Cytochrome P450 Family 2 Subfamily C Member 9 (CYP2C9) small molecule antagonists: luciferase reporter qHTS assay (AID 1671198). Also: nearly all actives have a fitted effect of over 50% in size. Also: potency is read from the fitted curve at half-maximal effect. The procedure, abridged: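 P450-Glo proluciferin substrate with CYP2C9 enzyme; 10 min RT preincubation, then NADPH regeneration 1 h at 37C; luciferin detection reagent 20 min RT, luminescence in relative luminescence units.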
Chain of Cytochrome P450 2C9 (Homo sapiens) (P11712 whole entry, looked up): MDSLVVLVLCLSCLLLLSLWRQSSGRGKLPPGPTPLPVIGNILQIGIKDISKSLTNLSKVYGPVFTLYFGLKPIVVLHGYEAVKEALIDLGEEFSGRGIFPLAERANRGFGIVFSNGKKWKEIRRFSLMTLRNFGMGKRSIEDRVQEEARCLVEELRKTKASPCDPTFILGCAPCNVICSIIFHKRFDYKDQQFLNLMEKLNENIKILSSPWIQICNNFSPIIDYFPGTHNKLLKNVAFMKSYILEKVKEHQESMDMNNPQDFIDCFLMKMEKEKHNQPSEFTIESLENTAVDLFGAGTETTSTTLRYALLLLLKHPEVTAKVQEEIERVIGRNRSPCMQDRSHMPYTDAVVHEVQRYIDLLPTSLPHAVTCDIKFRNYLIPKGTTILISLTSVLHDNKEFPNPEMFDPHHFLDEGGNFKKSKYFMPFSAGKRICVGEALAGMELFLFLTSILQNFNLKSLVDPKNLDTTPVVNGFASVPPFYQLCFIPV

The target of assay [10] is Cytochrome P450 1A2 (Homo sapiens) (UniProt P05177). The assay can be described thus: Cytochrome P450 Family 1 Subfamily A Member 2 (CYP1A2) small molecule antagonists: luciferase reporter qHTS assay (AID 1671199). Also: nearly all actives have a fitted effect of over 50% in size. Also: potency is read from the fitted curve at half-maximal effect. The procedure, abridged: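 CYP1A2 turnover of a luminogenic substrate was quantified after 1 h with NADPH regeneration at room temperature. Furafylline served as positive control.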
Chain of Cytochrome P450 1A2 (Homo sapiens) (P05177 whole entry, looked up): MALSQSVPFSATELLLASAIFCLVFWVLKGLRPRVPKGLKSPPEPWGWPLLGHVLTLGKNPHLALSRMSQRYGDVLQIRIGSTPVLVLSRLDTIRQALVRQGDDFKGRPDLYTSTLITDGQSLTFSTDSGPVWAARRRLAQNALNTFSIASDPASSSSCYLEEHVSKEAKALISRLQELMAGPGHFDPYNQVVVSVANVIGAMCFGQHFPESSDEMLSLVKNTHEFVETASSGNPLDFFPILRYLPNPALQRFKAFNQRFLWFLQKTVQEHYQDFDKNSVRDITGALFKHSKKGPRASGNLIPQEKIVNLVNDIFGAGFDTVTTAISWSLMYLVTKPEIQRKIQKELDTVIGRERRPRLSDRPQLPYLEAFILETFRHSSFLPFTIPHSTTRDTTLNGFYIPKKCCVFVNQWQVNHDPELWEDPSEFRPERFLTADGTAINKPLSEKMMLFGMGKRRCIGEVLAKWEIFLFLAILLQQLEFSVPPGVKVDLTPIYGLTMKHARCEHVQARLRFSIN

Assay [11] has as its target Voltage-gated inwardly rectifying potassium channel KCNH2 (Homo sapiens) (UniProt Q12809). The assay can be described thus: Human Ether-a-go-go-Related Gene (hERG) channel small molecule antagonists: fluorescence cell-based qHTS assay (AID 1671200). The procedure, abridged: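 U2OS cells expressing the channel were plated at 1000 cells/well, incubated overnight at 37 C, then loaded with FluxOR II thallium-sensitive dye for 1 h at room temperature in the dark, with a further 10 min at room temperature before stimulation.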
For orientation: The hERG channel carries a current that helps repolarise heart muscle cells.

For assay [12], the target named is Cytochrome P450 3A4 (Homo sapiens) (UniProt P08684). The assay can be described thus: Cytochrome P450 Family 3 Subfamily A Member 4 (CYP3A4) small molecule antagonists: luciferase reporter qHTS assay (AID 1671201). Also: nearly all actives have a fitted effect of over 50% in size. Also: potency is read from the fitted curve at half-maximal effect. The procedure, abridged:
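P450-Glo CYP3A4 system with proluciferin substrate; compounds preincubated 10 min RT with enzyme-substrate mix, then NADPH regeneration added for 1 h RT. Detection reagent 20 min, luminescence read as relative luminescence units.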

The target of assay [13] is Nuclear receptor subfamily 1 group I member 2 (Rattus norvegicus) (UniProt Q9R1A7). Nature of the assay: Rat pregnane X receptor (rPXR) activation by small molecules, qHTS assay (AID 1346983). Also: nearly all actives have a fitted effect of over 20% in size. As to conditions: rPXR luciferase reporter cells, One-Glo luminescence, 24 h; max activation: stronger effect = higher value. The procedure, abridged: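 Cell-based rPXR activation assay: rPXR cells, 2,000 per well, rested 5hr at 37 C, then exposed to compounds in DMSO for 24 hr at 37 C. Luciferase activity read by One-Glo luminescence after 30 min at room temperature.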
Chain of Nuclear receptor subfamily 1 group I member 2 (Rattus norvegicus) (Q9R1A7 whole entry, looked up): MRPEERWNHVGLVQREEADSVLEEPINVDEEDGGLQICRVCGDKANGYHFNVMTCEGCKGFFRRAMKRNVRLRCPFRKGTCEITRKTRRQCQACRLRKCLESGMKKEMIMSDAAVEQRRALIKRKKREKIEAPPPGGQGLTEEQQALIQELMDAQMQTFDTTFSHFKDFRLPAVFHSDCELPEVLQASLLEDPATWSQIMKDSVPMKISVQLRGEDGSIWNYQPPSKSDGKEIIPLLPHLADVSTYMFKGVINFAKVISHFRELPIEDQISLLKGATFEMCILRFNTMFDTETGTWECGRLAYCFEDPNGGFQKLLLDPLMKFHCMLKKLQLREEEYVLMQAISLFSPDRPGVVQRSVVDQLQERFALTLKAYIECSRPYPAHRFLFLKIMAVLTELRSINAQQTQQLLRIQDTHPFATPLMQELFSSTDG

The target in assay [14] is Nuclear receptor subfamily 1 group I member 2 (Homo sapiens) (UniProt O75469). Nature of the assay: CYP3A4 induction through human pregnane X receptor (PXR) by small molecules, qHTS assay (AID 1346984). Also: nearly all actives have a fitted effect of over 40% in size. The procedure, abridged:
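qHTS, concentration-response format: HepG2 DPX-2 line, PXR/CYP3A4-luc. Exposure 24 h, 37C. Substrate Luciferin-IPA 3uM final, 3 h. Detection One-Glo, 30 min RT.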

Assay [15] shares this target. The assay can be described thus: Human pregnane X receptor (PXR) activation by small molecules, qHTS assay (AID 1346985). Also: nearly all actives have a fitted effect of over 40% in size. The procedure, abridged:
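DPX-2 cells (HepG2 co-transfected with a PXR response element and a CYP3A4-promoter luciferase construct) were seeded at 2,000 per well, rested 5 hr at 37C, then exposed to DMSO-dissolved compounds for 24 hr. Activation was read as luciferase luminescence.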

Assay [16] addresses Thyrotropin-releasing hormone receptor (Homo sapiens) (UniProt P34981). The assay can be described thus: qHTS assay to identify small molecule agonists of the thyrotropin-releasing hormone receptor (TRHR) signaling pathway (AID 1346891; calls by dose curve; also: series mostly up to about 58 µM). The procedure, abridged: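 TRHR-expressing HEK293 cells were plated 18 h at 37 °C/5% CO2, loaded with calcium dye 2 h at 37 °C, then given compound in DMSO; fluorescence was read kinetically for 3 min at 1 s intervals.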

Values joined by “and” are separate entries in the source; they are usually repeats but may differ in a detail not shown here. Equal entries are not always repeated. Records with an inconclusive call do not appear. The source holds several records for some structures; these can differ, active in one and inactive in another. Active and inactive are the calls of the source. Unless noted, calls follow the shape of the dose curve; as a rule, active = well fitted curve in the direction sought with a large enough effect in the repeat runs; inconclusive = weak or mixed curves; inactive = no such curve, though single readings can be large; an effect the other way counts as inactive or inconclusive.
% is scaled to controls: 0 for no effect and ±100 for the full control effect.

Chain of Nuclear receptor subfamily 1 group I member 2 (Homo sapiens) (O75469 whole entry, looked up): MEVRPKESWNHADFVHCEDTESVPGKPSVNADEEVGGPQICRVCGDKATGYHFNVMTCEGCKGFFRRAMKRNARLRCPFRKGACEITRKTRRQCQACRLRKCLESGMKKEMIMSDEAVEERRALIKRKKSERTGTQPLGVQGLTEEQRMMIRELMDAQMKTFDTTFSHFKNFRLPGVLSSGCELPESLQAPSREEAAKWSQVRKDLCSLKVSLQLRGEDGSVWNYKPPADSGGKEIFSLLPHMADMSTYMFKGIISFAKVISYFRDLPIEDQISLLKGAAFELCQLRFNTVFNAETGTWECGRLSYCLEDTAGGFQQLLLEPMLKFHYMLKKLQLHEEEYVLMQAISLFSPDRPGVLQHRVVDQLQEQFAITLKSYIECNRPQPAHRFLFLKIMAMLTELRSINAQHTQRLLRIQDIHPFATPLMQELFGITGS
Chain of Cytochrome P450 3A4 (Homo sapiens) (P08684 whole entry, looked up): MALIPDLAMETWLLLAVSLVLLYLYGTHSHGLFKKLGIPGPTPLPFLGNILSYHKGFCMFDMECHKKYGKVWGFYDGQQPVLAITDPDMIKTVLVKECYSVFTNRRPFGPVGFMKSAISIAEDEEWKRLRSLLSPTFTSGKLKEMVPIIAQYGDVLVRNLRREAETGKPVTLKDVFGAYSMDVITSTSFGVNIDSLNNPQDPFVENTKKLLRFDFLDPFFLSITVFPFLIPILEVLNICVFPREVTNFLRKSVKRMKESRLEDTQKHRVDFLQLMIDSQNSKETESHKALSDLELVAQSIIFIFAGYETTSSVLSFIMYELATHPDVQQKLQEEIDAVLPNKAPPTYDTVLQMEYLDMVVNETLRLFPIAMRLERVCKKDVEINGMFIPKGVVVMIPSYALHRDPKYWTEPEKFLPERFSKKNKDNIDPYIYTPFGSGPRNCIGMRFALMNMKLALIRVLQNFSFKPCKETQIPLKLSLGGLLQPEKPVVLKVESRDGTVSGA
Chain of Voltage-gated inwardly rectifying potassium channel KCNH2 (Homo sapiens) (Q12809 whole entry, looked up): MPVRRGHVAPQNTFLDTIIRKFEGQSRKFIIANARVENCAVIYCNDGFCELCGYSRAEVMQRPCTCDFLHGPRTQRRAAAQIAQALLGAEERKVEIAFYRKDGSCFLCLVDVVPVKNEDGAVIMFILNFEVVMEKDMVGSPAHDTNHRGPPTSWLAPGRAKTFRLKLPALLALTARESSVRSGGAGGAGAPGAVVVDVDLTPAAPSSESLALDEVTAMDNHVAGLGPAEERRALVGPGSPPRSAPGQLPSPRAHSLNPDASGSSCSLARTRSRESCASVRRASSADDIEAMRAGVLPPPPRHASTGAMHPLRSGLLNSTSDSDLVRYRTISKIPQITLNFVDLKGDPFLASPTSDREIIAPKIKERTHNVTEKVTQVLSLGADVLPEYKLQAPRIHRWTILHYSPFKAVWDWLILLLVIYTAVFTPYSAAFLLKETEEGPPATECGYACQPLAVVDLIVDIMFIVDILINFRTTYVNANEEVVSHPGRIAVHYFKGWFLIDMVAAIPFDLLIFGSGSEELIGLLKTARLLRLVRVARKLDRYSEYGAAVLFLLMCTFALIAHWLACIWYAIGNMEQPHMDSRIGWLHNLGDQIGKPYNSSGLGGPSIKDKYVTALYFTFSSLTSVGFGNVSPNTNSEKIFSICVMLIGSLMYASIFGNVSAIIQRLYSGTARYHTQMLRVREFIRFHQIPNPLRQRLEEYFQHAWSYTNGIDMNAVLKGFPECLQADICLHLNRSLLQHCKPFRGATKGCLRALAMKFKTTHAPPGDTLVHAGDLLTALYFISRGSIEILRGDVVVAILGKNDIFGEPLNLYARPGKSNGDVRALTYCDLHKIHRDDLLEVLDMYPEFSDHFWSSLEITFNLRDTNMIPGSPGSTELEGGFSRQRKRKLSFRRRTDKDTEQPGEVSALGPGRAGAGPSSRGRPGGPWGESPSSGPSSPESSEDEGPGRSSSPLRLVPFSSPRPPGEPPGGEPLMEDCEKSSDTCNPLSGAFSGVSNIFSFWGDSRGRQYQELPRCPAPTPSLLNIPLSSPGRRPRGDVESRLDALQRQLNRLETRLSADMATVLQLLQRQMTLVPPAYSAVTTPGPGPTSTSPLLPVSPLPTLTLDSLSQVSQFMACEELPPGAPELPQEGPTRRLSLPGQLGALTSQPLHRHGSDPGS
Chain of Cytochrome P450 2C19 (Homo sapiens) (P33261 whole entry, looked up): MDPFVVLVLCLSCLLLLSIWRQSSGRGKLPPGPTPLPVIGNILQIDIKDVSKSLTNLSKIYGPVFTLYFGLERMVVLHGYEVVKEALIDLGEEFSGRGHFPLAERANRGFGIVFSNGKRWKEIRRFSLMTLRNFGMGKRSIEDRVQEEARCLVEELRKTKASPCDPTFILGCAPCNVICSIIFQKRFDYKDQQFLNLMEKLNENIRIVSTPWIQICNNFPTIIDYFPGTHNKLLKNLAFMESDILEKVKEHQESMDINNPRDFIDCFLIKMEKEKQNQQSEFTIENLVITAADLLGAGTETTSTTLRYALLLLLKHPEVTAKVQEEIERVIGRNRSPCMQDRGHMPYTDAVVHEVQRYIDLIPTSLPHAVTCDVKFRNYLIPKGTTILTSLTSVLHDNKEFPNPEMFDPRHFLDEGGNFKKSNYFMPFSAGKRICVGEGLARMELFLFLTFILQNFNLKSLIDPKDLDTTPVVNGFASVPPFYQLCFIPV
Chain of Thyrotropin-releasing hormone receptor (Homo sapiens) (P34981 whole entry, looked up): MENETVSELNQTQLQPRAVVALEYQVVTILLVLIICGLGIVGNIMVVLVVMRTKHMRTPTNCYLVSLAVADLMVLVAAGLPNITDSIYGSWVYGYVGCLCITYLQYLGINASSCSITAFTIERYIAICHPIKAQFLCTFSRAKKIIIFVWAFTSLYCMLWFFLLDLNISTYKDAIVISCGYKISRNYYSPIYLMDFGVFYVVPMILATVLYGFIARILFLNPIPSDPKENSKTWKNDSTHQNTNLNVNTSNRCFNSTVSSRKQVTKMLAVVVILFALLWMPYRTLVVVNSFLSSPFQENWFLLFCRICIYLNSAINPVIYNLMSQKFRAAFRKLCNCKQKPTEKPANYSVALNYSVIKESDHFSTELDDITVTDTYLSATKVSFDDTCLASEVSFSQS

For `Cc1ccc(C(=O)O)o1`, the Potency result in assay [1], in [2], in assay [3], in assay [4], in assay [5] and in [6] was “inactive” throughout. Also, the Potency entry in assay [7], in assay [8], in assay [9], in assay [10], in assay [11] and in [12] was “inactive” in each case.

As to `CS(=O)(=O)c1ccc([C@@H](O)[C@@H](CO)NC(=O)C(Cl)Cl)cc1`, the Potency entry in assay [2], in [3], in assay [4], in assay [5], in [6] and in assay [9] was “inactive” each time. Further, the Potency result in assay [10], in assay [11] and in assay [12] was “inactive” in each case. Further, the max activation in assay [13] is -0.108% (inactive). In addition, the compound was called inactive in assay [14] and in [15]. Also, the Potency in [7] is 64.1 µM (active) and inactive; in [8], 28.6 µM (active) and 17.4 µM (active).

With `Cn1c([N+](=O)[O-])cnc1COC(N)=O`, the Potency result in assay [2], in assay [3], in assay [4], in assay [5], in [6] and in assay [7] was “inactive” in each case. For the same compound, the Potency result in assay [8], in [9], in assay [11] and in assay [12] was “inactive” each time.

In the case of `C/C=C(C)/C=C/C=C(C)C`, the Potency result in assay [1], in [2], in assay [4], in assay [5], in assay [7] and in assay [11] was “inactive” throughout. In addition, the Potency in assay [6] is 60.4 µM (active) and 27.3 µM (active); in [8], 70.2 µM (active) and 79.6 µM (active); in assay [10] it was 39.9 µM (active); in assay [12] it was 31.3 µM (active) and 35.6 µM (active).

For `CCCCCCCCCCC=CC1CC(=O)OC1=O` (stereo not given), the Potency entry in [2], in assay [3], in assay [4], in assay [5], in assay [6] and in assay [10] was “inactive” each time. Further, the Potency result in assay [11] and in assay [12] was “inactive” each time. Also, the Potency in assay [8] was 45 µM (active) and inactive; in [9] it was 71.4 µM (active) and 39.9 µM (active).

As for `CC(=O)[C@@]1(O)CC[C@H]2[C@@H]3CCC4=CC(=O)CC[C@]4(C)[C@H]3CC[C@@]21C`, the Potency entry in assay [16], in [2], in assay [3], in assay [4], in [5] and in [11] was “inactive” each time.

On to `CC1=C(CC(=O)O)c2cc(F)ccc2/C1=C\c1ccc(S(C)=O)cc1` (stereo not given), for which the Potency entry in assay [2], in assay [3], in assay [4], in [5], in assay [11] and in assay [12] was “inactive” each time. Also, the Potency in assay [6] is 21.7 µM (active) and inactive; in assay [7], 35.6 µM (active) and 34.7 µM (active); in [8] it was 7.96 µM (active) and 8.71 µM (active); in assay [9], 50.2 µM (active) and inactive; in assay [10], 35.6 µM (active). Moreover, the max activation in [13] was -1.51% (inactive). Moreover, the result in [14] and in assay [15] was inactive.

`Cc1cc(NS(=O)(=O)c2ccc(N)cc2)no1`: the Potency result in [1], in assay [2], in assay [3], in [4] and in assay [5] was “inactive” in each case.

In the case of `CC(C)(CO)COC(=O)C(C)(C)CO`, the Potency result in assay [16], in assay [2], in [3], in assay [4], in assay [5] and in assay [6] was “inactive” in each case. The Potency entry in [7], in [11] and in assay [12] was “inactive” throughout. Further, in assay [8], the Potency is 8.94 µM (active) and 39.9 µM (active).

`CN(CCOc1ccc(CC2SC(=O)NC2=O)cc1)c1ccccn1` (stereo not given): the Potency entry in assay [1], in [2], in [3], in assay [4], in assay [5] and in assay [8] was “inactive” each time. Besides, in assay [11], the Potency entry is “inactive”. Also, the Potency in [6] is 54.2 µM (active) and inactive; in [9], 62.9 µM (active) and inactive. The max activation in assay [13] is -1.4% (inactive). In assay [15], the compound was called inactive.

Regarding `O=C1N=C(O)CN1/N=C/c1ccc(-c2ccc([N+](=O)[O-])cc2)o1`, the Potency in assay [1] was 27.3 µM (active) and 23.7 µM (active); in [3], 54.5 µM (active) and 26.6 µM (active); in assay [5] it was 48.6 µM (active). Besides, the Potency entry in [2], in [4] and in [11] was “inactive” each time. Besides, the max activation in [13] is -4.97% (inactive).

`CCOC(=O)[C@H](CCc1ccccc1)N[C@@H](C)C(=O)N1Cc2ccccc2C[C@H]1C(=O)O`: the Potency entry in assay [2], in assay [4], in [5], in [7], in [10] and in [11] was “inactive” each time. In addition, the Potency in assay [6] was 30.9 µM (active) and 11.9 µM (active); in [8], 35.8 µM (active) and inactive; in [9], 8.02 µM (active) and 12.3 µM (active). In assay [13], the max activation was -0.751% (inactive). For the same compound, the call in assay [14] and in assay [15] was inactive.

`OCC#CCO`: the Potency entry in assay [16], in assay [2], in assay [4], in assay [5], in assay [7] and in assay [9] was “inactive” each time. Moreover, the Potency result in [11] and in assay [12] was “inactive” each time. Besides, the Potency in [6] is 55.3 µM (active) and inactive; in [8], 57.2 µM (active) and inactive.

For the compound `Oc1ccc2ccccc2c1`, the Potency entry in assay [2], in assay [3], in assay [4], in [5] and in assay [11] was “inactive” each time.

On to `Oc1c(Cl)cc(Cl)c(Cl)c1Cl`, for which the Potency result in assay [16], in assay [2], in assay [4], in assay [7], in assay [8] and in [11] was “inactive” each time. The Potency entry in assay [12] was “inactive”. Besides, the Potency in assay [6] was 59.8 µM (active) and 54.5 µM (active); in assay [9], 39.1 µM (active) and 28.3 µM (active).
